RORgamma inh: ROR gamma (mouse) transcription inhibition | P51450 | Drosophila S2 Gal4-RORgamma UAS-luciferase reporter, 20 h | Potency, µM (highest dose often 53.6 µM), without a hit: at the top dose activity change, negative = inhibition, most hits filed as inhibitors | hit rate 5.4% among 310,000 | AID 2551; note: potency is the fitted concentration of half-maximal effect; % is set by controls: 0 for no effect and ±100 for the full control effect; nearly all actives have a fitted effect of over 60% in size
Target sequence (P51450 whole entry, looked up, the tested form may be a part): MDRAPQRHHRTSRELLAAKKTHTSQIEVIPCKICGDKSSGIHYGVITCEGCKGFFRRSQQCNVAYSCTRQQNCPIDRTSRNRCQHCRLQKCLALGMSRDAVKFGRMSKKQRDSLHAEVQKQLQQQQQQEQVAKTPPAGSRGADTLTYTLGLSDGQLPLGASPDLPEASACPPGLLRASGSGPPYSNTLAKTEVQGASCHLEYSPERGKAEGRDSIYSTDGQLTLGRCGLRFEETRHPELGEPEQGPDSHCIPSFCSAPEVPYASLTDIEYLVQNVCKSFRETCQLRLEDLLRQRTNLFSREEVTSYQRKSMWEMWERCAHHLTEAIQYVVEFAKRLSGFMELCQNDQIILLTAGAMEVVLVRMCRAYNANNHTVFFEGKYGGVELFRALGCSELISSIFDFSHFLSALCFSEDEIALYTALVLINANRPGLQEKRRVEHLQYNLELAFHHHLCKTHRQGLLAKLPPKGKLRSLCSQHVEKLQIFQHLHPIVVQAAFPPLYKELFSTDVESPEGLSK
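Stably transfected Drosophila Schneider cells are the test system, with ROR gamma fused to Gal4 and luciferase under UAS control; luminescence is read after 20 hr of 700 uM copper sulfate induction at ambient temperature.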
Gal4-VP16 FLuc: counter-screen for ROR gamma inhibitors: Gal4-VP16 reporter. Drosophila S2 Gal4-VP16 UAS-luciferase, luminescence, 20 h. Potency, µM (top dose mostly 53.6 µM), for inactives: at the highest dose activity, negative = inhibition, most hits filed as inhibitors. hit rate 3.5% among 310,000. AID 2546;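 note: Gal4-VP16 expression switched on by copper sulfate through the metallothionein promoter; potency is the fitted concentration of half-maximal effect; % is set by controls: 0 for no effect and ±100 for the full control effect; nearly all actives have a fitted effect of over 50% in size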
SW480 rereplic: inducers of DNA re-replication in SW480 colon cancer cells; Potency, µM (top dose mostly 46.1 µM), without a hit: at the highest dose re-replication activation, most hits filed as activators; hit rate 1.8% among 340,000; AID 624297; SW480 DNA re-replication, Hoechst DNA content imaging, 48 h; note: potency is the fitted concentration of half-maximal effect; % of control where 0% means no effect; nearly all actives have a fitted effect of over 55% in size
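Image-based DNA-content assay: after two days of treatment, nuclei were labelled with the DNA dye Hoechst and imaged, and hits were compounds raising the count of nuclei showing high fluorescence intensity.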
MCF10A rerep: inducers of DNA re-replication in MCF 10A breast cells; MCF 10A DNA re-replication, Hoechst nuclear intensity, 48 h; Potency, µM (doses to about 46.1 µM), for the others: at the top dose activity, positive = re-replication, actives largely listed as activators; hit rate 2.9% among 350,000; note: potency is the fitted concentration of half-maximal effect; % of control where 0% means no effect; nearly all actives have a fitted effect of over 50% in size
IL1B secr inh: inhibitors of inflammasome signaling (IL-1 beta secretion); AID 743279; activity change, % at 57.5 µM; THP-1 LPS/ATP IL-1B secretion, AlphaLISA, 16 h; stronger effect = lower value; hit rate 4.7% among 360,000; in the data active = activity change below about -50%; inconclusive = mostly about -30% to -49%; note: % is set by controls: 0 for no effect and ±100 for the full control effect
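THP-1 cells pretreated 1 hr with compounds (up to 57.5 uM final), then stimulated with LPS (250 ng/mL final) plus ATP (1.25 mM final); secreted IL-1B measured by AlphaLISA after 16 hr, decreased signal indicating inhibition.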
Starred values were filed as active, the others as inactive; i = inactive; ? = inconclusive; nt = no result given; [ ] = another dose, or the depositor's remark. Rows were chosen to be rich in hits. Some 11% of all compounds tested hit in one or more screens of this group. Unless noted, calls come from the whole dose curve; as a rule, active = well fitted curve in the direction sought with a large enough effect; inconclusive = small, poorly fitted or top-dose-only effect, or another doubt; inactive = no such curve, though single readings can be large; an effect the other way counts as inactive or inconclusive.

SMILES	RORgamma inh	Gal4-VP16 FLuc	SW480 rereplic	MCF10A rerep	IL1B secr inh
CN(C)CCOC1c2ccccc2C=Cc2ccccc21	nt	nt	2.6%	1.6%	-13.5
CC(=O)Nc1ccc(N(C(=O)c2ccccn2)C(C(=O)NC2CCCCC2)c2ccc(F)cc2)cc1 (centres undefined)	9.4%	4.6%	-3.4%	?	11.9
Cc1cc(/C=C(\C#N)C(=O)NCCc2c[nH]c3ccccc23)c(C)n1C	?	-6.1%	3.8%	11.1%	?
CCOC(=O)C(C#N)=CN1CCNc2ccccc21	nt	nt	2.3%	-2.0%	-21.2
C#CCN(C[C@@H]1[C@@H](OC(=O)NCc2ccccc2F)[C@@H](OC(=O)NCc2ccccc2F)Cn2c(=O)ccc(=O)n21)S(=O)(=O)c1ccc(C)cc1	nt	nt	nt	nt	-111.3*
O=c1cc(N2CCN(c3ccccc3Cl)CC2)[nH]c(=O)n1Cc1ccc(F)cc1	10.4%	-8.4%	?	2.06µM*	18.2
Cc1sc(N/N=C/c2cc([N+](=O)[O-])ccc2O)nc1-c1ccccc1	0.282µM*	0.708µM*	13.8%	?	7.4
Cc1ccccc1CN1C(=O)c2ccccc2Sc2ccc(C(=O)NCCN3CCOCC3)cc21	-1.3%	-5.6%	?	6.7%	-24.8
COc1ccccc1CNC(=O)/C(C#N)=C/c1ccc(OC)c(OC)c1OC	?	-14.4%	-10.6%	18.4µM*	0.0
CCCCOCC(O)Cn1c(C)nc2ccccc21 (centres undefined)	-16.5%[10 µM]	2.6%	-1.1%	2.2%	-3.3
OCC1OC(c2ccc(O)cc2O)C(O)C1O (centres undefined)	nt	nt	nt	nt	69.1
c1ccc(C[C@H]2CN=C(Nc3ccccc3)N2CCCC2CCCCC2)cc1	nt	nt	-4.1%	-5.0%	-17.2
CC(NC(=O)c1ccc(-c2ccccc2)cc1)C(c1ccccc1)N1CCOCC1 (centres undefined)	nt	nt	?	?	0.0
O=C(/C=C/c1ccco1)NC(=S)Nc1ccc(Cl)cn1	8.91µM*	?	-2.8%	-1.4%	42.1
CCOc1cccc(/C=N/NC(=O)C2CCCC2)c1O	1.6%	4.8%	5.8µM*	9.1%	178.8
COc1ccc(NC(=O)c2cccc(-c3ccc(O)cc3)c2)cn1	-0.5%	-5.9%	?	?	-74.4*
CCOC(=O)Cc1csc(NC(=S)NC(=O)c2cc(OC)cc(OC)c2)n1	?	?	-7.4%	12.8%	11.9
CC(C)N(C)c1ncnc2c1ncn2[C@H]1CN(CCN2CCOCC2)C[C@@H](CO)O1	nt	nt	nt	nt	27.1
CCCc1cc(C(=O)Nc2nccs2)cs1	5.01µM*	7.94µM*	?	0.4%	0.0
O=C(COc1ccc(Br)cc1)N1CCNC1=O	25.1%	-4.2%	-6.2%	5.5%	?
Cc1ccc2nc(-c3cccc(-c4cccc(Cl)c4)c3)c(NCc3ccccc3)n2c1	nt	nt	22.1%[9.22 µM]	7.31µM*	0.0
CC(C)(C)c1ccc(CC(=O)N2CCC2(C)C(=O)Nc2cccc3cccnc23)cc1 (centres undefined)	nt	nt	nt	nt	-3.6
Cc1ccc(S(=O)(=O)N2CCCCC2)cc1NC(=O)c1cc(F)c(F)c(F)c1F	nt	nt	?	?	-94.2*
COc1ccc(CN2C(=O)CCC2(C)c2nnnn2-c2ccc3c(c2)OCCO3)cc1OC (centres undefined)	nt	nt	nt	nt	14.6
Cc1ccc2nc(-c3ccccn3)c(NC3CCCC3)n2c1	3.9%	-2.1%	16.4µM*	?	-13.7
SMILES	RORgamma inh	Gal4-VP16 FLuc	SW480 rereplic	MCF10A rerep	IL1B secr inh
CN(c1ccc(C(=O)N2CCN(Cc3ccc4c(c3)OCO4)CC2)cc1)S(=O)(=O)c1ccccc1	17.3%	-9.3%	4.4%	23.6%	-56.1*
CCNC(=O)N1c2ccc(OCC)cc2C(C)=CC1(C)C	1.7%	-2.6%	18.6%	14.1µM*	-11.6
Cc1cc(NC(=O)CCCN2C(=O)/C(=C/c3ccccc3Cl)SC2=S)no1	-20.9%	-1.4%	?	7.9%	0.4
Cc1ccc(-c2csc(NC(=S)NC(=O)c3cc4ccccc4o3)n2)cc1	2.4%	5.5%	-0.7%	0.2%	14.4
CC1CCN(c2cc(C#N)c(C#N)cc2[N+](=O)[O-])CC1	-10.6%	-0.2%	-9.2%	11.7%	12.3
S=c1[nH]nc(-c2ccccn2)n1/N=C/c1ccc(Br)s1	7.08µM*	7.94µM*	-6.9%	8.3%	27.7
CC(C(=O)NC1C=CS(=O)(=O)C1)N1C(=O)/C(=C\c2ccccc2)SC1=S (centres undefined)	-11.9%	?	-5.6%	1.4%	-61.8*
O=C(Nc1ccc(F)c(F)c1)c1ccc(F)c(S(=O)(=O)N2CCC3(CC2)OCCO3)c1	22.6%	?	?	11.5%	-59.9*
Fc1ccc(OCCOCCN2CCCC2)cc1	nt	nt	-12.5%	1.9%	8.1
COc1cc([N+](=O)[O-])cc(/C=N/NC(=O)Cn2nccc2C)c1O	3.55µM*	?	16.4µM*	18.4µM*	0.0
Cc1cc(C(=O)CSc2nncs2)c(C)n1-c1ccc2c(c1)OCO2	?	?	-3.4%	-13.9%	-69.2*
COc1ccc2c(c1)C(=O)[C@H](OC(=O)Nc1cc(OC)c(OC)c(OC)c1)[C@@H](c1ccc(OC)c(Br)c1)O2	-8.7%	-1.1%	nt	nt	nt
CCn1c2ccccc2c2cc(NC(=O)CNCc3ccccc3OC)ccc21	-44.4%	-20.1%	7.31µM*	7.31µM*	6.0
Cc1[nH]c(-c2ccccn2)nc(=S)c1Cl	10µM*	?	?	-0.9%	nt
NS(=O)(=O)c1ccc(N2CCN(CCOc3ccc(Cl)cc3)CC2)nc1	?	?	?	1.6%	-10.9
COc1ccc(OC)c(NC(=O)CN2CCC(C(=O)c3ccc(C)cc3)CC2)c1	15.4%[10 µM]	0.7%	2.7%	18.4µM*	-10.7
CCN(CC)CCOCCn1c(C)ccc1C	nt	nt	?	4.4%	-13.4
Nc1ncnc2c1ncn2[C@@H]1O[C@H](CNCC(O)CO)[C@@H](O)[C@H]1O (some centres undefined)	nt	nt	-37.6%	-8.1%	13.3
COc1ccc(C=C2CCc3ccccc3C2=O)cc1	nt	nt	nt	nt	1.3
NNC(=O)c1c(O)c2cccc3c2n(c1=O)CCC3	-20.9%	1.7%	-5.2%	20.6µM*	-6.3
Cc1cc(N/N=C/c2ccccc2O)nc(-c2ccccc2O)n1	?	?	-5.8%	19.9%	0.5
COc1ccccc1C(=O)Nc1ccnn1C1CCN(Cc2ccn[nH]2)CC1	-15.2%	4.8%	-32.2%	7.2%	i
CS(=O)(=O)Nc1ccc(C2=NN(C(=O)C3CCCCC3)C(c3cccs3)C2)cc1 (centres undefined)	?	-6.4%	11.0%	?	-59.2*
CCOC(=O)[C@]1(C(NC(=O)OC)c2cccc(C)c2)CCCC1=O (some centres undefined)	-0.3%[10 µM]	1.8%[10 µM]	nt	nt	nt
COc1ccc(CC(N)c2csc(Nc3ccc(S(C)(=O)=O)cc3)n2)cc1 (centres undefined)	nt	nt	nt	nt	-14.2
CCCC(=O)OC/C(O)=C(\C#N)c1nc2ccccc2[nH]1	3.98µM*	?	4.3%	-6.3%	-105.2*
Cc1[nH]c2ccc(-c3n[nH]c(=S)n3-c3ccc(Br)cc3)cc2c1C	7.94µM*	-7.5%	-4.0%	4.7%	4.7
CSCCC(NC(=O)c1ccc(Cl)cc1Cl)C(=O)N(C)Cc1nc2ccccc2c(=O)[nH]1 (centres undefined)	nt	nt	11.2%	0.4%	-7.2

Screening results (PubChem)
